Source: PubChem (several laboratories)
Only some compounds are listed: those with a hit (about 2.3% of all), similar ones and a draw of the others.
Mcl1-Noxa inh – disrupts binding of human Mcl-1 to Noxa peptide; Q07820; TR-FRET Mcl-1/Noxa peptide binding, 2 h; inhibition, % at 21.7 µM; 220,000 compounds, 1.5% hits;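 active = compounds that cut the protein-peptide binding signal by more than 50% relative to plate controls in a single-dose test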;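 also: His-tagged Mcl-1 with rhodamine Noxa BH3 peptide and terbium anti-His antibody; 0% = Mcl-1 plus Noxa peptide wells and 100% = peptide-only wells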
Mcl1-Bid inh – disrupts binding of human Mcl-1 to Bid peptide | Q07820 | TR-FRET Mcl-1/Bid-Dy647 peptide binding, 1536-well | inhibition, % at 21.7 µM | 220,000 compounds, 0.97% hits | AID 1021;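 active = compounds that cut the binding signal by more than half at the single screening dose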;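 also: His-tagged Mcl-1 with europium anti-His antibody binding Bid BH3 peptide; 0% = Mcl-1 plus peptide wells and 100% = peptide-only wells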
MCL1 BIM primary – disrupts human MCL1 binding to BIM-BH3 peptide | GST-MCL1 / FITC-Bim-BH3 fluorescence polarization | inhibition, % at 10.9 µM | 320,000 compounds, 0.68% hits | AID 2057 | Q07820;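 active = inhibition above the mean inhibition of all tested compounds plus 3 SD, set per campaign, cut at about 40% in these data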;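 also: 0% = DMSO wells and 100% = unlabeled Bim-BH3 peptide control; higher means more loss of mP so more displacement of Bim peptide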
GLD-1 TGE inh – GLD-1-TGE RNA interaction inhibition (C. elegans); Q17339; purified GLD-1 + fluorescein TGE RNA, fluorescence polarization; inhibition, % at 5.96 µM; 320,000 compounds, 0.44% hits;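 active = percent inhibition above a per-plate cutoff, the plate mean of test compounds plus 3 SD, cut at about 30% in these data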;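 also: 0% = DMSO wells with GLD-1 and probe and 100% = wells lacking GLD-1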
Target sequence (Q17339 whole entry, looked up): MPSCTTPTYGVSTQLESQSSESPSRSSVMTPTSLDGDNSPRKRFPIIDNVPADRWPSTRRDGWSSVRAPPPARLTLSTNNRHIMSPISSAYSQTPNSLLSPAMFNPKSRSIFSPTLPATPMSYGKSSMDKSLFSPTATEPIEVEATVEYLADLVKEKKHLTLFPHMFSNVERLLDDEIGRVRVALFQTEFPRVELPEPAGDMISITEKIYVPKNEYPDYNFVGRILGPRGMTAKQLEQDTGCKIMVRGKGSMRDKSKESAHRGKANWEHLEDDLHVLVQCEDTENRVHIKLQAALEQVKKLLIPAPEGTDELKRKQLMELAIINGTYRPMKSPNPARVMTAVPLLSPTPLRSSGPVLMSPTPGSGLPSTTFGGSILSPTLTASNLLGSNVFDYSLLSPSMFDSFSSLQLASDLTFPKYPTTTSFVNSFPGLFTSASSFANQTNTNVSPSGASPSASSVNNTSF
Mcl-1 Bim block – inhibitors of Bim-Mcl-1 interaction, human; Bead-based flow cytometry, Bim peptide-Mcl-1 binding; inhibition, % at 10 µM; 190,000 compounds, 0.1% hits; in the data active = inhibition above about 40%;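 also: 0% = no compound tracer wells and 100% = peptide blocker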
Bcl-xL primary – blocks human Bcl-xL binding to Bim BH3 peptide; Q07817; GST-Bcl-xL / FITC-Bim BH3 peptide fluorescence polarization; inhibition, % at 10.9 µM; 320,000 compounds, 0.7% hits; AID 2129;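 active = inhibition above the mean of all tested compounds plus 3 SD, cutoff set per campaign, cut at about 30% in these data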;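 also: 0% = DMSO wells and 100% = unlabeled Bim-BH3 peptide competitor; inhibitors lower millipolarization by displacing the labeled peptide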
An asterisk follows results filed as active; x = not tested or not shown.

SMILES	Mcl1-Noxa inh	Mcl1-Bid inh	MCL1 BIM primary	GLD-1 TGE inh	Mcl-1 Bim block	Bcl-xL primary
Cc1oc(C)c2c(=O)ccc3c(c12)OC(N)=C(C#N)C3c1ccccc1 (stereo not drawn)	37	-1	39	9	x	32*
CCCCOc1cccc(/C=C(\C#N)C(=O)NC2CC2)c1	x	x	-10	6	x	1
COc1ccc(OC)c(NC(=S)N(CCc2c(C)[nH]c3ccccc23)Cc2cccs2)c1	12	-17	0	2	0	-2
CCOc1cc(CNc2ccc(N3CCCC3)cc2)cc(Cl)c1OC	76*	6	25	8	-2	20
c1ccc2c(c1)NCCS2	15	-31	0	1	-1	4
O=C(Nc1ccc(N2CCOCC2)cc1)c1cc2ccccc2o1	26	-49	0	-1	1	3
Cc1nc(NC(=O)c2ccco2)sc1-c1csc(Nc2ccc(Cl)cc2)n1	62*	25	-11	-8	-2	-3
c1ccc(-c2cc3ccccc3[nH]2)cc1	x	x	-13	4	x	3
Cc1ccc(Cl)c2c1=NC(=O)C=2c1[nH]c(=S)[nH]c1O	53*	-100	6	-13	1	9
COc1ccc(-c2c(-c3cc(OC)cc(OC)c3)n(C)c3ccc(-c4cc(F)cc(OC)c4)cc23)cc1	x	x	3	-3	x	1
CN(c1ccccc1)S(=O)(=O)c1ccc(Cl)nc1	-10	-12	0	-6	0	6
CCCCN1CC(O)=C(c2nc(-c3ccc(Cl)cc3)cs2)C1=N	64*	47	1	9	5	4
CC(C)NC(=O)COc1coc(CN2CCN(C(=O)c3ccco3)CC2)cc1=O	x	x	0	5	x	-3
COc1ccc(/C=N/NC(=O)c2ccc(Cn3cc([N+](=O)[O-])cn3)o2)cc1O	15	-9	1	0	2	5
CSC(=NCc1cccnc1)NS(=O)(=O)c1cccs1	-15	71*	-6	5	3	0
CS(=O)(=O)Nc1ccc(C(=O)NCCSCc2ccccc2)cc1	7	-6	3	11	-3	2
CC1CCCCC1NC(=O)COC(=O)c1ccc2c(=O)n3c(nc2c1)CCC3 (stereo not drawn)	x	x	x	2	x	x
Cc1cc(C(=O)N/N=C/c2cc(Cl)cc([N+](=O)[O-])c2O)n[nH]1	29	-106	9	5	x	8
O=[N+]([O-])c1cc([N+](=O)[O-])c2cc(-c3cccnc3)[nH]c2c1	x	x	27	9	x	36*
CC(=O)Nc1sc(N/N=C\c2ccccc2)nc1-c1cccs1	55*	-38	-13	2	-37	6
COc1cccc(OC)c1C(=O)N1CCN(c2ccccn2)CC1	35	95*	5	5	1	3
Cc1cc(OCC(=O)Nc2ccncc2)ccc1[N+](=O)[O-]	5	-11	-5	3	0	3
O=S(=O)(Nc1ccc(N=Nc2ccc(O)c3ccccc23)cc1)c1ccccc1	59*	-29	3	4	1	2
Oc1ccccc1C1Nc2cccc3cccc(c23)N1	98*	-4	21	6	-3	7
O=C(CCCn1c(=S)[nH]c2cc3c(cc2c1=O)OCO3)NCc1cccc(Cl)c1	x	x	-4	4	x	-3
SMILES	Mcl1-Noxa inh	Mcl1-Bid inh	MCL1 BIM primary	GLD-1 TGE inh	Mcl-1 Bim block	Bcl-xL primary
CCCCN(CC)C(=O)CSc1nc2c(sc(=S)n2-c2ccc(OCC)cc2)c(=O)[nH]1	3	-10	x	x	-5	x
Clc1cccc(Cl)c1C1Nc2cccc3cccc(c23)N1	x	x	14	13	x	16
COc1ccc2nc(NC(=O)/C=C/c3ccc4c(c3)OCO4)sc2c1	0	51*	17	-1	1	5
O=C1C(Cl)=C(Nc2ccccc2O)C(=O)N1c1ccccc1	70*	-4	4	-3	13	5
O=C(NC1CC1)c1cc(Cl)ccc1[N+](=O)[O-]	71*	-121	6	6	-2	4
O=[N+]([O-])c1ccc(NC(=S)NCCc2ccc(Cl)cc2)cc1	21	94*	9	5	-8	7
COc1ccc(-c2ccc3c(n2)sc2c(=O)[nH]c(=O)[nH]c23)cc1OC	84*	-7	x	x	-3	x
